What all share (settings): Compound concentration 20.0 uM, Protein concentration 2.0 uM, Result type QC Liability
Assay [1] concerns the target Tyrosine-protein kinase ABL1 (Homo sapiens) (UniProt P00519).
For assay [2], the target named is Cyclin-dependent kinase 2 (Homo sapiens) (UniProt P24941).
The target of assay [3] is Casein kinase I isoform delta (Homo sapiens) (UniProt P48730).
For assay [4], the target named is Glycogen synthase kinase-3 beta (Homo sapiens) (UniProt P49841).
The target of assay [5] is Mitogen-activated protein kinase 1 (Homo sapiens) (UniProt P28482).
The target of assay [6] is T1, Aurora kinase A (Homo sapiens) (UniProt O14965).
T1 sequence (whole entry): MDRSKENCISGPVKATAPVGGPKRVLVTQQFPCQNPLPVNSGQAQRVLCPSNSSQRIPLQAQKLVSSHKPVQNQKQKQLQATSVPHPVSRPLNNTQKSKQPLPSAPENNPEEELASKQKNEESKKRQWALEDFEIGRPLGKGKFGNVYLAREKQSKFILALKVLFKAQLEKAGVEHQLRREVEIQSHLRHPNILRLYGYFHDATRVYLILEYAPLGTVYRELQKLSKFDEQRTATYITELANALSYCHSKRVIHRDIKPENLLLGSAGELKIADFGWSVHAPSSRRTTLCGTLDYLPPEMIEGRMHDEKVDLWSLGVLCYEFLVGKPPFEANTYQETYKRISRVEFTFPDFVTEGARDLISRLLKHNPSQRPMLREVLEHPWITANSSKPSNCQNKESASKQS

“And” between values parts separate entries of the source, which are not always exact repeats. Equal values may be shown once.

Casein kinase I isoform delta (Homo sapiens), sequence (P48730 whole entry, looked up, canonical isoform): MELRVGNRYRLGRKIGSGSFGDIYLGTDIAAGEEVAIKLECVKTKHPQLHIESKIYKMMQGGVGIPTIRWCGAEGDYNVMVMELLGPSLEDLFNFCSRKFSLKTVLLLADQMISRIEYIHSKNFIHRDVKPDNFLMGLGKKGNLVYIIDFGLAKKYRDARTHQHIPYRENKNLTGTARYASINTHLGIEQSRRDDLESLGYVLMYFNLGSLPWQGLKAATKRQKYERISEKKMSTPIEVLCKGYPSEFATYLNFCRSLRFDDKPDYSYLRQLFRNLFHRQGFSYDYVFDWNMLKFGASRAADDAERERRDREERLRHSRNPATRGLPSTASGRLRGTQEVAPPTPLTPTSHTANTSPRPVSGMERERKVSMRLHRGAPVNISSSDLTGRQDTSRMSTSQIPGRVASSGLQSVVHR
Tyrosine-protein kinase ABL1 (Homo sapiens), sequence (P00519 whole entry): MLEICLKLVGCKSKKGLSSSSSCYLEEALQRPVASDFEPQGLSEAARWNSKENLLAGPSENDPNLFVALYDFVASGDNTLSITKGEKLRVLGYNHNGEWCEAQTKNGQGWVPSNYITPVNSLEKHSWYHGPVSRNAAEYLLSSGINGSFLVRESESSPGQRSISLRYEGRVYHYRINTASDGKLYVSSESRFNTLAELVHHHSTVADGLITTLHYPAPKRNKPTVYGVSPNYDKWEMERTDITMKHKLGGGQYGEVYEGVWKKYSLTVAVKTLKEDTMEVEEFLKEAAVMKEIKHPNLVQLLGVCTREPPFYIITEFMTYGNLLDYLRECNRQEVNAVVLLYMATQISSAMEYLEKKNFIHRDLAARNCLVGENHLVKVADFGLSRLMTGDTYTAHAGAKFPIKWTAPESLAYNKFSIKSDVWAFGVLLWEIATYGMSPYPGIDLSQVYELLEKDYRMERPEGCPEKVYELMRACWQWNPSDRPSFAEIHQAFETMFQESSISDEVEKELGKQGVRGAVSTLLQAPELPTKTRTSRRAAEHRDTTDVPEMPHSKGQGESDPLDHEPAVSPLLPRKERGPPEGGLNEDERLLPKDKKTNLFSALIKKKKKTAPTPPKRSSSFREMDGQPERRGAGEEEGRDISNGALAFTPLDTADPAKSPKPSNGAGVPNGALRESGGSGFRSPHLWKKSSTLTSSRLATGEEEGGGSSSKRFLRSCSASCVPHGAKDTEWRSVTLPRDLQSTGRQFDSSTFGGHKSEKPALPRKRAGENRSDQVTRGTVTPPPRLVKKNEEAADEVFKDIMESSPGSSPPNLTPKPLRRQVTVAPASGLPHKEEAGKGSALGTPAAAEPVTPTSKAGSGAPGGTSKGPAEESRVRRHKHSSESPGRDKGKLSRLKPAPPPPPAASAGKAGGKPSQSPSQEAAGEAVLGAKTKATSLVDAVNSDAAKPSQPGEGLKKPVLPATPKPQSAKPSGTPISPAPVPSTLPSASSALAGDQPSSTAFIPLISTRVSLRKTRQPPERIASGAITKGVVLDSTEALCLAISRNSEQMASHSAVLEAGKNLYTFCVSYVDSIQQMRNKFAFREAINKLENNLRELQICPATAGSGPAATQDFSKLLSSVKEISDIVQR
Glycogen synthase kinase-3 beta (Homo sapiens), sequence (P49841 whole entry, looked up): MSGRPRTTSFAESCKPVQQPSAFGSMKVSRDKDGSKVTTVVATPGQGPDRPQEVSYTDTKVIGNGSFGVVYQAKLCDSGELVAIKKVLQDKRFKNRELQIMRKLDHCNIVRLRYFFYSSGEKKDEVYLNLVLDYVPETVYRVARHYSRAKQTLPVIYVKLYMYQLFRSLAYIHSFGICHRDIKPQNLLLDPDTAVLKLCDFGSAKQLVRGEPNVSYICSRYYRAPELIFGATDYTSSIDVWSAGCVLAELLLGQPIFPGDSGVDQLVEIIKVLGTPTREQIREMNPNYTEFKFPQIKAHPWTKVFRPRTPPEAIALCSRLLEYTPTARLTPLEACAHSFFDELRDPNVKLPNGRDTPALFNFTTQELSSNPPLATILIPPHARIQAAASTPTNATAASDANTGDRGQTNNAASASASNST
Mitogen-activated protein kinase 1 (Homo sapiens), sequence (P28482 whole entry): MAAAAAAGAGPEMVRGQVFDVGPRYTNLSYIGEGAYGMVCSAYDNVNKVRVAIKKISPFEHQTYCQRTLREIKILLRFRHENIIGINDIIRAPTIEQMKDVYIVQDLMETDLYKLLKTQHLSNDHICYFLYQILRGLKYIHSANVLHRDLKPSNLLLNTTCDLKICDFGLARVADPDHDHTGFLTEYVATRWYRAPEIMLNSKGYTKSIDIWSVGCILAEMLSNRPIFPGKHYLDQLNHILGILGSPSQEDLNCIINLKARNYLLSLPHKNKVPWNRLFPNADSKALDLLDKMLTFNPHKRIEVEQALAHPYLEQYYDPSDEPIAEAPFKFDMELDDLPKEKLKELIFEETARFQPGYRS

In general, ΔTm refers to the change in melting temperature against a reference sample. For the compound `Cc1c(N2CCNCC2)nc2ccc(Br)cc2c1C(=O)NC[C@H](CCC(=O)O)c1ccccc1Cl`, the ΔTm was 0.01 °C in assay [1]; 0.4 °C in assay [2]; 0.62 °C in assay [3]; 0.03 °C in assay [4]; 0.18 °C in assay [5]; 0.41 °C in assay [6].

Regarding `COC(=O)Nc1nc2c(s1)-c1c(c(-c3cccnc3)nn1-c1ccc(C3(N(C)C)CC3)cc1)CC2`, the ΔTm in assay [1] is 0.57 °C; in assay [2], 0.64 °C; in assay [3], -0.25 °C; in assay [4], -0.71 °C; in assay [5], 0.36 °C; in assay [6] it was -0.79 °C.

Turning to `CN(C)C(=O)Cn1cc(-c2ccc(-c3cncc4ccccc34)cc2)cn1`, the ΔTm in assay [1] was 3.4 °C; in assay [2], 0.46 °C; in assay [3] it was 1.89 °C; in assay [4], 0.72 °C; in assay [5], -0.64 °C; in assay [6], 2.96 °C.

Consider `NCc1ccc(OCCCc2sc(-c3ccc4c(c3)/C(=N/Nc3nc5ccccc5s3)CCC4)nc2C(=O)O)cc1`, for which the ΔTm in assay [1] is 0.43 °C; in assay [2], 0.49 °C; in assay [3], -0.37 °C; in assay [4], -0.12 °C; in assay [5] it was -0.02 °C; in assay [6], 1.25 °C.

`Cc1ccc(-c2cn3nc(C(=O)NC4(c5ccc(F)cc5)CN(C)C4)c(C(C)C)c3c(=O)[nH]2)cc1C`: the ΔTm is -0.12 °C in assay [1]; 0.03 °C in assay [2]; 0.69 °C in assay [3]; -0.83 °C in assay [4]; 0.08 °C in assay [5]; 0.49 °C in assay [6].

On to `O=C(O)c1cc2cc(Cc3cccnc3)ccc2o1`, for which the ΔTm is 0.65 °C in assay [1]; 0.63 °C in assay [2]; 0.07 °C in assay [3]; 0.46 °C in assay [4]; -0.29 °C in assay [5]; -0.17 °C in assay [6].

For `CC/C(=C(\c1ccccc1)c1ccc(OCCN(C)C)cc1)c1ccccc1`, the ΔTm in assay [1] was -1.51 °C; in assay [2], -1.86 °C; in assay [3], 0.3 °C; in assay [4], -1.42 °C; in assay [5], -0.3 °C; in assay [6], -2.91 °C.

`COc1cc(OC)cc(-c2cc3cnc(N)nc3nc2NC(=O)NC(C)(C)C)c1`: the ΔTm is 0.36 °C and 1.41 °C in assay [1]; 0.84 °C and 0.15 °C in assay [2]; 0.28 °C and -0.14 °C in assay [3]; -0.48 °C and 0.1 °C in assay [4]; 0.47 °C and 0.55 °C in assay [5]; -0.29 °C and 1.1 °C in assay [6].

Regarding `Cc1cc(-c2nc(-c3ccc(OC(F)(F)F)cc3)no2)nn1Cc1ccnc(N2CCN(C3CC3)CC2)c1`, the ΔTm is 0.32 °C in assay [1]; 0.39 °C in assay [2]; -1.88 °C in assay [3]; -5.07 °C in assay [4]; 0.34 °C in assay [5]; -3.42 °C in assay [6].

Turning to `O=C(O)c1ccnc(N2CC(O)(c3ccc(OCc4c(-c5c(Cl)cccc5Cl)noc4C4CC4)cc3Cl)C2)c1`, the ΔTm in assay [1] is 0.22 °C; in assay [2], -0.27 °C; in assay [3], 0.41 °C; in assay [4], -0.81 °C; in assay [5] it was -0.58 °C; in assay [6] it was -1.95 °C.

Turning to `N#CC[C@H](C1CCCC1)n1cc(-c2ncnc3[nH]ccc23)cn1`, the ΔTm turned out to be 3.71 °C in assay [1]; 1.43 °C in assay [2]; 2.02 °C in assay [3]; 4.04 °C in assay [4]; 0.74 °C in assay [5]; 5.6 °C in assay [6].

Consider `CNCc1ccc(-c2cc(-c3nc(-c4ccc(S(=O)(=O)C(C)C)cc4)cnc3N)on2)cc1`, for which the ΔTm in assay [1] was 4.85 °C; in assay [2] it was -0.24 °C; in assay [3], -0.18 °C; in assay [4], 9.94 °C; in assay [5], -0.07 °C; in assay [6] it was 2.41 °C.

With `C[C@@H]1OCC2(CCN(c3cnc(Sc4ccnc(N)c4Cl)c(N)n3)CC2)[C@@H]1N`, the ΔTm is 0.58 °C in assay [1]; 0.91 °C in assay [2]; -0.25 °C in assay [3]; 0.28 °C in assay [4]; 0.06 °C in assay [5]; -0.32 °C in assay [6].

Regarding `CS(=O)(=O)CCNCc1ccc(-c2ccc3ncnc(Nc4ccc(OCc5cccc(F)c5)c(Cl)c4)c3c2)o1`, the thermal shift (ΔTm) in assay [1] is 0.09 °C; in assay [2], 0.9 °C; in assay [3] it was 0.12 °C; in assay [4] it was -0.86 °C; in assay [5], 0.56 °C; in assay [6] it was -0.38 °C.

For the compound `COc1cc(-c2cc([C@H](O)C3CC3)n3ncnc(N)c23)ccc1CO`, the ΔTm in assay [1] came to 9.08 °C; in assay [2], 0.4 °C; in assay [3] it was 4.52 °C; in assay [4], 0.91 °C; in assay [5], 0.82 °C; in assay [6] it was 1.06 °C.

For `CN(C)[C@H]1C[C@H](n2cnc(-c3ccc(F)cn3)c2-c2ccnc3[nH]ccc23)C1`, the ΔTm is 0.17 °C in assay [1]; 0.4 °C in assay [2]; 4.93 °C in assay [3]; -0.83 °C in assay [4]; 0.21 °C in assay [5]; -0.76 °C in assay [6].

As for `Cn1c(C(=O)N[C@@H](CO)c2ccc(C(=O)O)cc2)cc2cc(Cl)ccc21`, the ΔTm was -0.2 °C in assay [1]; 0.54 °C in assay [2]; 0.58 °C in assay [3]; 0.38 °C in assay [4]; -0.04 °C in assay [5]; 0.34 °C in assay [6].

Take `CCOC(=O)C1Cc2ccccc2CN1C(=O)c1ccc(SC)s1` (stereo unspecified): the ΔTm in assay [1] was 0.02 °C; in assay [2] it was 0.34 °C; in assay [3], 0.34 °C; in assay [4], -1.03 °C; in assay [5], 0 °C; in assay [6], -1.2 °C.

Regarding `COc1cc(C(N)=O)nc(-c2cccc(C#C[C@]3(O)CCN(C)C3=O)c2)c1`, the ΔTm was -0.11 °C in assay [1]; 1.02 °C in assay [2]; -0.06 °C in assay [3]; 0.79 °C in assay [4]; 0.3 °C in assay [5]; 1.62 °C in assay [6].

As to `N=C(N)Nc1cc(C2CCNCC2)cc(C(F)(F)F)c1`, the ΔTm was 0.05 °C in assay [1]; 0.64 °C in assay [2]; 0.15 °C in assay [3]; -0.15 °C in assay [4]; 0.15 °C in assay [5]; -0.12 °C in assay [6].

`O=C(CNCc1cc2ccccc2[nH]1)N[C@H]1CC[C@@H](c2nc3ccccc3[nH]2)CC1`: the ΔTm was 0.13 °C in assay [1]; 0.52 °C in assay [2]; 0.18 °C in assay [3]; -0.57 °C in assay [4]; 0.34 °C in assay [5]; -0.41 °C in assay [6].

Regarding `CC(C)NC(=O)[C@H]1CCC[C@H]1Nc1nc(Nc2ccc(C(=O)N(C)C3CCN(C)CC3)cc2)ncc1Cl`, the ΔTm in assay [1] is 10.3 °C and 6.45 °C; in assay [2] it was 1.23 °C and 1.13 °C; in assay [3], 0.47 °C and 0.12 °C; in assay [4], 0.76 °C and -0.38 °C; in assay [5] it was 0.47 °C and 0.79 °C; in assay [6], 15.7 °C and 14.3 °C.

With `COc1cc2ncnc(N[C@H](C)c3ccccc3)c2cc1OC1CCN(S(C)(=O)=O)CC1`, the ΔTm in assay [1] came to 1.29 °C; in assay [2] it was 0.54 °C; in assay [3], 0.38 °C; in assay [4], 0.09 °C; in assay [5], 0.1 °C; in assay [6], 0.05 °C.

As for `COc1cc(C(=O)NC2CCN(C)CC2)ccc1Nc1ncc2c(n1)N(C1CCCC1)CC(F)(F)C(=O)N2C`, the ΔTm was 0.35 °C in assay [1]; 0.09 °C in assay [2]; 1.15 °C in assay [3]; -0.4 °C in assay [4]; 0.38 °C in assay [5]; 0.78 °C in assay [6].

For the compound `Cc1cc(C2CCCNC2)ccc1Nc1ncc(Br)c(NCc2cccc3c2C(C)(C)C(=O)N3)n1` (stereo unspecified), the ΔTm in assay [1] is 1.52 °C; in assay [2], 2.03 °C; in assay [3], 0.34 °C; in assay [4] it was 1.91 °C; in assay [5] it was 2.1 °C; in assay [6] it was 3.81 °C.

On to `CC(C)(C#Cc1ccc(NC(=O)COc2ccccc2C(=O)c2ccccc2)c(Cl)c1)C(=O)O`, for which the ΔTm was 0.32 °C in assay [1]; -1.47 °C in assay [2]; -0.18 °C in assay [3]; 0 °C in assay [4]; -0.94 °C in assay [5]; 0.27 °C in assay [6].
